Unmarked numbers belong to inactive results.
These compounds were tested on Vero E6 infected with SARS-CoV-2 (assay: inhibition of SARS-CoV-2 cytopathic effect; higher = more antiviral protection, active = above 15). Settings: 1 nM; 48 h.

SMILES | inhibition of SARS-CoV-2 cytopathic effect [%]
N#CC(=C(/N)Sc1ccccc1N)/C(C#N)=C(/N)Sc1ccccc1N | -0.64
CC(C)[C@@H]1C(=O)N(S(C)(=O)=O)[C@@H]2CCN(C(=O)/C=C/CN3CCCCC3)[C@H]21 | -0.03
O=P(O)(O)C(Cl)(Cl)P(=O)(O)O [clodronic-acid] | 0.55
CCCCCCCC/C=C\CCCCCCCC(=O)NCCO [oleoylethanolamide] | 1.05
COc1cc2ncc(-c3ccccc3)nc2cc1OC [tyrphostin-AG-1296] | 1.41
CNC[C@H](O)c1ccc(O)c(O)c1 [epinephrine] | 3.04
CC(=O)Nc1cccc(-n2c(=O)n(C3CC3)c(=O)c3c(Nc4ccc(I)cc4F)n(C)c(=O)c(C)c32)c1 [trametinib] | -1.42
Cc1ccc2cc(-c3c(C)ccc(C(=O)c4c(-c5ccccc5)n(C)n(-c5ccccc5)c4=O)c3N)ccc2n1 | -0.74
Cc1csc2c(N[C@@H](C)CN3CCN(S(=O)(=O)c4ccc(Cl)c(Cl)c4)CC3)ncnc12 [LPA2-antagonist-1] | -0.43
Cc1[nH]nc(C(F)(F)F)c1Cc1sc2c(c1C(=O)N1C[C@](C)(O)CO1)c(=O)n(C)c(=O)n2C(C)C | 1.31
COc1ccc(NS(=O)(=O)c2ccc(N)cc2)nn1 [sulfamethoxypyridazine] | 3.44
COc1ccc(C[C@H]2NC[C@H](O)[C@H]2OC(C)=O)cc1 [anisomycin] | 3.91
